Assay results published in PubChem BioAssay (NCI).
About 83,000 compounds went through this panel and 20% of them were active in at least one assay; those are over-represented in the sample as a whole.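 Percent growth is the endpoint: 0 to 100 indicates growth inhibition (40 means 60% inhibition), 0 means no net growth, and negative values indicate cell death.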 Unmarked numbers belong to inactive results. The source made the active and inactive calls. Rule for the calls: active = growth percent below 10; inactive = the rest.

Tests used:
Experiment in all cases: NCI-60 one-dose screen, 48 h (100 = growth as untreated, 0 = no growth, -100 = all killed)
Conditions in all cases: 10 µM unless noted
T-47D breast = tested on: T-47D breast
BT-549 breast = tested on: BT-549 breast
MDA-MB-435 melanoma = tested on: MDA-MB-435 melanoma
SW-620 colon = tested on: SW-620 colon
MCF7 breast = tested on: MCF7 breast
HCT-116 colon = tested on: HCT-116 colon
HCC-2998 colon = tested on: HCC-2998 colon
KM12 colon = tested on: KM12 colon

| SMILES | growth (T-47D breast) | growth (BT-549 breast) | growth (MDA-MB-435 melanoma) | growth (SW-620 colon) | growth (MCF7 breast) | growth (HCT-116 colon) | growth (HCC-2998 colon) [%] | growth (KM12 colon) |
| --- | --- | --- | --- | --- | --- | --- | --- | --- |
| COc1ccc(C(=O)c2cc(OC)c3c(c2)OCO3)cc1O | 56.9% | 54.5% | -22.5% (active) | 24.6% | 17.1% | 7.71% (active) | 16.2 | 4.48% (active) |
| COc1ccc(C(=O)N2NC(=O)/C(=C/c3ccc(Br)cc3)N=C2c2ccccc2)cc1 | 85.6% | 85.5% | 90.7% | 91.3% | 85.1% | 75.5% | 105 | 99.6% |
| Nc1ncnc2c1c(-c1ccc(Oc3ccccc3)cc1)nn2C[C@@H]1SSC[C@@H]1O | -30.9% (active) | 83% | -90.9% (active) | 25.4% | -4.42% (active) | 7.61% (active) | 56.5 | 37.2% |
| Cc1ccc(S(=O)(=O)NCCNc2nccc(-c3c(-c4cccc(N)c4)nc4sccn34)n2)cc1 | 51.7% | 87.5% | 93.5% | 123% | 83.4% | 99.2% | 132 | 92.2% |
| COc1cccc(-c2cc3c(O)cc(C#N)cc3[nH]2)c1 | 101% | 81.7% | 70.6% | 88% | 88.3% | 89.9% | 93.8 | 78.1% |
| Clc1cc(Cl)c2nc(-c3ccc(-c4ccc(/C=N/NC5=NCCN5)cc4)s3)cn2c1 | 79.6% | 90.9% | 99.3% | 79.2% | 57.8% | 86.3% | 105 | 93% |
| O=C1c2ccccc2-c2ccccc2C1(Cl)Cl | -42.7% (active) | -84% (active) | -90.1% (active) | -65.8% (active) | -88.7% (active) | -70.6% (active) | 89.6 | -90.6% (active) |
| CCOC(=O)c1cn2c3c(cc(C)cc3c1=O)C(=O)/C(=C/c1ccccc1)C2 | 81.7% | 84.3% | 107% | 101% | 86.7% | 86.4% | 98.9 | 102% |
| OB(O)c1cccc(-c2nc3ccc4[nH]ncc4c3c3c2CCCC3)c1F | 54.1% | 30.2% | 44.4% | 35.1% | 62.5% | 20.9% | 71.4 | 28.7% |
| CC1=C(C#N)C(=O)NC(C)C1 (configuration not stated) | 91.4% | 101% | 107% | 106% | 101% | 110% | 79.8 | 107% |
| Cc1ccc(S(=O)(=O)C2=C3C(=C(c4ccccc4)c4ccccc43)CN(S(=O)(=O)c3ccc(C)cc3)C2)cc1 | 12% | -1.45% (active) | 74.2% | -17.7% (active) | 37.6% | 8.4% (active) | 88.9 | 64.1% |
| COc1ccc(-c2nc(SCCC(C)C)nc(Nc3ccc(F)c(Cl)c3)c2C#N)cc1 | 72.4% | 97.1% | 79.1% | 54.8% | 69.1% | 68.3% | 102 | 102% |
| O=c1ccn(C2CC(O)C(O)C(CO)O2)c(=O)[nH]1 (configuration not stated) | 102% | 114% | 116% | 114% | 97.4% | 107% | 117 | 121% |
| COC(=O)c1cc(=O)nc(N/N=C/c2ccco2)s1 | 87.8% | 109% | 114% | 108% | 39.5% | 93.8% | 102 | 101% |
